Laboratory results reported in PubChem BioAssay AID1159580 (chemical genetic matrix, 2015).
Several values for one entry are separate records, joined by “and”; a condition that tells them apart may be missing. Equal entries are not always repeated. The campaign covered roughly 5,500 compounds. About 2,000 (36%) were called active. Inconclusive results (about 18%) are left out. Cut-off read from the data, not from the text of the source: active = normalized growth mostly below about 0.91 (no sharp cut-off); inconclusive = no clear call, values can overlap the other calls; inactive = mostly above about 0.92. The list shows a part of the results.

Assay: chemical genetic growth profiling, strain panel (AID 1159580);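 note: tested at 20 µM; growth read once vehicle control cultures reached saturation at 30 °C; 1 = growth at the plate median or of vehicle wells; lower values mean less growth of the strain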
Details: S. cerevisiae deletion strains, growth OD

Measured: normalized growth

c1cncc(C2CCCCN2)c1 (configuration not stated)
inactive: locus YAL021C, strain ccr4, stronger effect = lower value 0.986 | locus YAL026C, strain drs2, stronger effect = lower value 0.999 | locus YAL030W, strain snc1, stronger effect = lower value 1 | locus YBL061C, strain skt5, stronger effect = lower value 0.995 | locus YBR009C, strain hhf1, stronger effect = lower value 0.995 | locus YBR021W, strain FUR4, stronger effect = lower value 1.02 | locus YBR023C, strain chs3, stronger effect = lower value 0.998 | locus YBR171W, strain sec66, stronger effect = lower value 0.985 | locus YBR229C, strain ROT2, stronger effect = lower value 1.02 | locus YBR231C, strain swc5, stronger effect = lower value 0.991 | locus YBR279W, strain paf1, stronger effect = lower value 0.99 | locus YCL011C, strain gbp2, stronger effect = lower value 0.997 | locus YCL016C, strain dcc1, stronger effect = lower value 0.996 | locus YCL029C, strain bik1, stronger effect = lower value 0.982 | locus YCL061C, strain MRC1, stronger effect = lower value 0.988 | locus YCL069W, strain vba3, stronger effect = lower value 0.993 | locus YCR088W, strain abp1, stronger effect = lower value 0.993 | locus YDL005C, strain med2, stronger effect = lower value 0.997 | locus YDL035C, strain GPR1, stronger effect = lower value 1.04 | locus YDL040C, strain nat1, stronger effect = lower value 0.992 | locus YDL074C, strain BRE1, stronger effect = lower value 1.01 | locus YDL101C, strain DUN1, stronger effect = lower value 1.01 | locus YDL185W, strain tfp1, stronger effect = lower value 1 | locus YDL192W, strain arf1, stronger effect = lower value 0.998 | locus YDR001C, strain nth1, stronger effect = lower value 0.991 | locus YDR069C, strain doa4, stronger effect = lower value 0.988 | locus YDR101C, strain arx1, stronger effect = lower value 0.971 | locus YDR137W, strain rgp1, stronger effect = lower value 0.996 | locus YDR159W, strain sac3, stronger effect = lower value 0.979 | locus YDR162C, strain NBP2, stronger effect = lower value 1 | locus YDR195W, strain ref2 0.98 | locus YDR297W, strain sur2, stronger effect = lower value 0.986 | locus YDR318W, strain mcm21, stronger effect = lower value 1.01 | locus YDR334W, strain swr1, stronger effect = lower value 0.99 | locus YDR335W, strain msn5, stronger effect = lower value 0.994 | locus YDR388W, stronger effect = lower value 0.996 | locus YDR392W, strain spt3, stronger effect = lower value 0.99 | locus YDR502C, strain sam2, stronger effect = lower value 0.995 | locus YEL003W, strain gim4, stronger effect = lower value 1.01 | locus YEL037C, strain rad23, stronger effect = lower value 0.999 | locus YEL061C, strain CIN8 (second series), stronger effect = lower value 0.992 | locus YEL061C, strain CIN8, stronger effect = lower value 0.999 | locus YER015W, strain faa2, stronger effect = lower value 0.997 | locus YER016W, strain bim1, stronger effect = lower value 0.995 | locus YER110C, stronger effect = lower value 0.98 | locus YER111C, strain swi4, stronger effect = lower value 0.989 | locus YER155C, strain BEM2 (second series), stronger effect = lower value 0.996 | locus YER155C, strain BEM2, stronger effect = lower value 1.01 | locus YER167W, strain BCK2, stronger effect = lower value 0.993 | locus YFR010W, strain ubp6, stronger effect = lower value 0.989 | locus YGL078C, strain dbp3, stronger effect = lower value 1 | locus YGL086W, strain mad1, stronger effect = lower value 0.978 | locus YGL167C, strain pmr1, stronger effect = lower value 0.989 | locus YGL173C, strain kem1, stronger effect = lower value 0.984 | locus YGL227W, strain vid30, stronger effect = lower value 0.983 | locus YGL240W, strain doc1, stronger effect = lower value 0.981 | locus YGL248W, strain PDE1, stronger effect = lower value 1.03 | locus YGL253W, strain hxk2, stronger effect = lower value 0.986 | locus YGR078C, strain PAC10, stronger effect = lower value 1.01 | locus YGR135W, strain pre9, stronger effect = lower value 0.999 | locus YGR252W, strain gcn5, stronger effect = lower value 0.969 | locus YHR013C, strain ard1, stronger effect = lower value 1 | locus YHR027C, strain rpn1, stronger effect = lower value 0.985 | locus YHR030C, strain SLT2, stronger effect = lower value 1.01 and 1.02 | locus YHR079C, strain IRE1 (second series), stronger effect = lower value 0.998 | locus YHR079C, strain IRE1, stronger effect = lower value 1 | locus YHR094C, strain hxt1, stronger effect = lower value 0.996 | locus YHR129C, strain ARP1, stronger effect = lower value 1 | locus YHR142W, strain chs7, stronger effect = lower value 0.985 | locus YHR200W, strain rpn10, stronger effect = lower value 0.999 | locus YIL066C, strain RNR3, stronger effect = lower value 1.01 | locus YIL073C, strain SPO22, stronger effect = lower value 0.996 | locus YIL125W, strain kgd1, stronger effect = lower value 0.986 | locus YIR030C, strain dcg1, stronger effect = lower value 0.988 | locus YJL092W, strain hpr5, stronger effect = lower value 0.995 | locus YJL095W, strain BCK1 (second series), stronger effect = lower value 1.01 | locus YJL095W, strain BCK1, stronger effect = lower value 1.05 and 0.994 | locus YJL115W, strain asf1, stronger effect = lower value 0.986 | locus YJL129C, strain trk1, stronger effect = lower value 0.999 | locus YJL134W, strain LCB3, stronger effect = lower value 1.01 | locus YJL154C, strain vps35, stronger effect = lower value 0.991 | locus YJL164C, strain tpk1, stronger effect = lower value 0.998 | locus YJL166W, strain qcr8, stronger effect = lower value 0.993 | locus YJL168C, strain set2, stronger effect = lower value 0.995 | locus YJL187C, strain SWE1 (second series), stronger effect = lower value 1.03 | locus YJL187C, strain SWE1, stronger effect = lower value 1.01 | locus YJR043C, strain POL32, stronger effect = lower value 1.02
